Pf growth 96h = Primary qHTS for delayed death inhibitors of the malarial parasite plastid, 96 hour incubation. P. falciparum luciferase reporter growth, 96 h. actives 6.9% (n = 320,000). Potency, µM (doses to about 28.7 µM), for inactives: at the top dose activity change, negative = inhibition, hits mostly inhibitors; note: potency is the fitted concentration of half-maximal effect; % is set by controls: 0 for no effect and ±100 for the full control effect
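Cell-based qHTS: luciferase-tagged P. falciparum in erythrocytes (2% hematocrit, 0.05% parasitemia final) incubated with compounds for 96 hours, 37 C, 5% CO2; luciferase detection reagent then added and luminescence measured.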
HCV inhibitor = qHTS Assay for Inhibitors of Hepatitis C Virus (HCV); actives 3.4% (n = 340,000); AID 651820, 2012; Huh7.5.1 HCVcc-Cre infection, luciferase reporter, 44 h; Potency, µM (highest dose often 41.8 µM), without a hit: at the highest dose activity change, negative = inhibition, hits mostly inhibitors; note: potency is the fitted concentration of half-maximal effect; % is set by controls: 0 for no effect and ±100 for the full control effect
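1,000 cells/well; 4 h culture; + compound; + HCVcc-Cre (~0.5 moi); 44 h; luciferase substrate, RT 15 min; read 15 sec.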
Pf growth 48h = Primary qHTS for delayed death inhibitors of the malarial parasite plastid, 48 hour incubation. P. falciparum luciferase growth in erythrocytes, 48 h. Potency, µM (top dose mostly 28.7 µM), inactives show at the highest dose activity change, negative = inhibition, actives largely listed as inhibitors. actives 5.9% (n = 310,000); note: potency is the fitted concentration of half-maximal effect; % is set by controls: 0 for no effect and ±100 for the full control effect
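In quantitative HTS format, infected erythrocytes bearing luciferase-reporter parasites were treated for a single generation at 37 C. Luminescence after adding detection reagent served as the growth measure.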
SARS PLP yeast = qHTS of Yeast-based Assay for SARS-CoV PLP; actives 0.19% (n = 330,000); Potency, µM (series often up to 32.9 µM), without a hit: at the highest dose activity, positive = growth rescue, usual class: activators; S. cerevisiae expressing SARS-CoV PLpro, growth rescue; calls by dose curve; note: potency is the fitted concentration of half-maximal effect; 0% is about no effect; nearly all actives have a fitted effect of over 55% in size
HCMV inh = qHTS Assay for inhibitors of the human cytomegalovirus (HCMV). AID 1259415, 2018. actives 4.5% (n = 410,000). activity change, negative = inhibition, % at 57.5 µM. HFF cells, HCMV-luciferase reporter, 72 h; hits give low values; in the data active = activity change below about -60%; inconclusive = no clear call, values can overlap the other calls; inactive = above about -39%; note: % is set by controls: 0 for no effect and ±100 for the full control effect
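Inhibition of viral replication was scored as loss of reporter luminescence in HFFs infected with HCMV-luciferase (MOI 1 PFU/cell) for 72 h; compounds tested at 2 doses, normalized to buffer and Salinomycin controls.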
Sm TGR inh = qHTS Assay for the Inhibitors of Schistosoma Mansoni Peroxiredoxins; Schistosoma mansoni thioredoxin glutathione reductase (TGR), Q962Y6; purified TGR, DTNB reduction, TNB absorbance 405 nm; Potency, µM (titrated, usually from 114 µM), for the others: at the top dose activity change, negative = inhibition, hits mostly inhibitors; actives 3% (n = 360,000); AID 485364, 2010; note: potency is the fitted concentration of half-maximal effect; % is set by controls: 0 for no effect and ±100 for the full control effect; nearly all actives have a fitted effect of over 60% in size
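Kinetic colorimetric format: TGR-catalysed, NADPH-driven DTNB reduction monitored via TNB absorbance. Enzyme dispensed at 20 nM; compound exposure 15 min at room temperature before reaction start.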
* marks the source's active call; other numbers are inactive results; ? = inconclusive; · = no result shown; ! = not confirmed by another sample; [ ] = dose if it differs, or a comment. Compounds with a hit are over-represented: about 15% of the library has one in this group of screens. Unless noted, calls come from the whole dose curve; as a rule, active = well fitted curve in the direction sought with a large enough effect; inconclusive = small, poorly fitted or top-dose-only effect, or another doubt; inactive = no such curve, though single readings can be large; an effect the other way counts as inactive or inconclusive.

SMILES	Pf growth 96h	HCV inhibitor	Pf growth 48h	SARS PLP yeast	HCMV inh	Sm TGR inh
Cc1onc(-c2ccccc2)c1C(=O)Nc1ccc(Cl)c(S(=O)(=O)N2CCOCC2)c1	?	-2.5%	?	8.6%	-102.6*	0.9%
COc1ccccc1OCCCCCCN1CCOCC1	36.5%	30.5%	?	-0.4%	-84.2*	2.0%
S=C(c1ccc(-c2ccccc2)cc1)N1CCOCC1	?	-3.9%	-29.2%	-4.0%	-83.5*	12.2%
CCOC(=O)c1c(-c2cccs2)csc1NC(=O)CNCCN1CCOCC1	11.7µM*	·	?	2.1%	·	-15.9%
COc1cc(C(=O)ON=C2C3CC4CC(C3)CC2C4)cc(OC)c1OC	1.47µM*	-25.1%	1.17µM*	-10.6%	38.2	4.8%
COc1ccc(COC(=O)C2=C(C)NC(=O)NC2c2cccc(Br)c2)cc1 (stereo not given)	?	10µM*	?	1.0%	-27.9	-0.3%
COc1cc(C2c3cc4c(cc3OC(N3CCCC3)C2C)OCO4)cc(OC)c1O (stereo not given)	·	?	·	·	12.9	·
O=C(Nc1ccc(Cl)c(Cl)c1)Nc1ccc([N+](=O)[O-])cn1	?	-3.4%	9.28µM*	1.2%	-9.2	-6.0%
COc1ccc(CCNC(=O)Cn2cc(S(=O)(=O)Cc3ccccc3Cl)c3ccccc32)cc1OC	·	·	·	·	0.0	3.7%
CCn1ncc(Br)c1C(=O)Nc1ccc(C(C)C)cc1	?	?	-7.7%[0.00184 µM]	-1.6%	150.5	-1.9%
COc1ccc(OC)c(NC(=O)CSc2ncc3c(n2)-c2ccccc2N(C)S3(=O)=O)c1	·	·	·	·	13.9	3.6%
CCOC(=O)c1nnn(CC(=O)Nc2cccc(Cl)c2C)c1C(=O)OCC	46.9%	6.4%	·	5.7%	-12.7	-0.5%
OC12CCCCC1C(c1ccc3c(c1)OCO3)N(Cc1cccc(F)c1)CC2 (stereo not given)	-13.8%	-7.7%	-79.6%	-3.3%	19.3	0.3%
O=C(NCc1ccccn1)c1ccc(Cl)c(S(=O)(=O)Nc2ccccc2C(=O)NCc2ccccn2)c1	9.28µM*	31.9%	11.7µM*	-3.9%	-15.4	6.4%
Clc1ccc(SCc2cn3ccccc3n2)cc1	173.0%	-3.1%	175.5%	-0.7%	-37.5	-0.7%
O=C(NCCn1c(C(F)(F)F)nc2cc(C(F)(F)F)ccc21)[C@H]1CCCN1c1nc(CN2CCCCC2)cs1	?	-12.1%	?	-3.8%	·	5.2%
Cc1ccc(S(=O)(=O)c2cc3c(=O)n4cccc(C)c4nc3n(Cc3ccncc3)c2=N)cc1	?	-25.8%	?	-0.7%	·	0.4%
COc1cc(C)cc(C(=O)C=Cc2ccccc2)c1O	·	-14.5%	·	·	37.0	·
O=C(NCCc1ccncc1)[C@@H]1[C@@H](CO)[C@@H]2Cn3c(cccc3=O)[C@H]1N2Cc1ccccc1F	·	·	·	·	24.2	·
C=CCc1cccc(/C=N/NC(=O)CNc2ccccc2)c1O	?	?	?	·	-99.4*	-1.5%
Cc1cc(NCCCn2ccnc2)n2ncc(-c3ccc(Cl)cc3)c2n1	-56.0%	7.08µM*	-28.5%	-3.3%	14.1	10.5%
COc1cccc(Cn2c(=O)n(Cc3ccco3)c(=O)c3oc4ccccc4c32)c1	·	·	·	·	-39.8	-9.8%
COc1ccc(/C(C)=N/NC(=O)CNC(=O)/C=C\c2ccccc2OC)c(OC)c1	-13.2%	7.7%	?	-4.3%	-20.5	-16.8%
N#Cc1nc(N2CCCCC2)nc(N2CCOCC2)n1	-4.5%	?	?	-7.2%	26.0	-13.2%
COc1ccc(NC(=S)N2CCCN(Cc3cc(C)ccc3C)C2)cc1	?	-29.5%	10.4µM*	3.0%	-23.1	3.4%
SMILES	Pf growth 96h	HCV inhibitor	Pf growth 48h	SARS PLP yeast	HCMV inh	Sm TGR inh
Cc1cc(C(=O)CN2C(=O)c3ccccc3S2(=O)=O)c(C)n1CC1CCCO1 (stereo not given)	9.7%	-13.1%	2.08µM*	-1.8%	-100.1*	-29.8%
C=CCc1cccc(/C=N/NC(=O)CNc2cccc3ccccc23)c1O	44.6%	?	30.2%	-58.9%	-22.5	-1.2%
CSc1ccc(C(=O)/C=C/c2ccc(N)cc2)cc1	67.4%	-22.8%	187.0%	-13.5%	24.2	2.7%
Cc1ccc(-n2nc3c([n+]2[O-])CCc2c-3no[n+]2[O-])cc1	-0.8%	-14.7%	26.1%	2.0%	-77.8*	0.7%
CCOC(=O)N1CCN(C(=O)COC(=O)Cc2ccc(Cl)cc2)CC1	20.5%	18.7%	4.4%	-2.6%	-26.7	7.9%
OCCC1CN(Cc2c(F)cccc2Cl)CCN1C1CCCC1 (stereo not given)	13.1µM*	0.1%	-5.3%	-0.2%	30.6	-5.6%
Cc1cc(-c2ccc(C)c(S(=O)(=O)NCCc3ccc(S(N)(=O)=O)cc3)c2)on1	20.0%	-7.4%	13.4%	1.9%	-63.9*!	4.6%
COc1ccc(N=C2C(=Nc3ccc(OC)cc3)N(c3ccc(N(C)C)cc3)C(=S)N2c2ccc(OC)cc2)cc1	·	1.12µM*	4.9%	-11.3%	15.5	4.0%
COc1ccc(C(=O)Nc2cc(C(=O)c3ccccc3)c(C)oc2=O)cc1	65.3%	0.2%	-19.8%	-33.1%	19.1	6.31µM*
CCOc1ccc(OCCC(=O)OCC(=O)N2CCN(S(=O)(=O)c3ccc(Cl)cc3)CC2)cc1	-3.5%	3.5%	-21.4%	-1.5%	10.9	?
C=C1CC(COc2ccc3c(C)c(Cl)c(=O)oc3c2)(c2ccccc2)OC1=O (stereo not given)	·	?	·	·	-98.3*	·
CCOC(=O)C1=CCC(c2ccc(C#N)cc2)N(S(=O)(=O)c2ccc(C)cc2)C1 (stereo not given)	·	·	·	·	-7.5	·
CCOc1ccccc1N(C)C(=O)NCc1noc2ccccc12	·	·	·	·	14.2	4.8%
Cc1cc(=O)n2c(sc3ccccc32)c1C#N	47.7%	-18.3%	19.0%	-1.3%	-90.5*	-13.6%
O=C1C(c2ccc(F)cc2)N(CCc2ccccc2)C(=O)CN1C1CCCCCC1 (stereo not given)	·	·	·	·	-28.2	2.5%
O=C(N/C(=C/c1cn(-c2ccccc2)nc1-c1ccccc1)C(=O)N1CCOCC1)c1ccc(Cl)cc1Cl	?	23.4%	6.57µM*	8.3%	-37.5	2.4%
Cc1ccccc1-c1cc2nc(NCCN3CCNC3=O)n(C)c(=O)c2s1	·	·	·	·	59.8	·
Cc1nn(CCC(=O)Nc2cc(F)ccc2F)c(=O)c2nn(-c3ccccc3)c(C)c12	·	·	·	·	-35.8	-0.3%
O=C(Cn1cnc2ccccc2c1=O)NCCC(=O)Nc1ccc2c(c1)OCCO2	10.4µM*	21.5%	52.3%	-1.9%	17.1	7.9%
CC(Oc1ccc(S(=O)(=O)N2CCCC2)cc1[N+](=O)[O-])C(=O)NC1(C#N)CCCCC1 (stereo not given)	24.4%	-3.3%	?	4.8%	-19.3	-2.1%

Compound activity as filed in PubChem BioAssay.
